# According to PubChem BioAssay:
# Calls of active or inactive are those of the source. Rule as the data show it, unless noted: active = inhibition above about 80%; inactive = the rest.
# Experiment: HTB85 osteosarcoma cell growth inhibition, synergistic combos for chromothripsis tumors, BGB or cisplatin IC20 combos (AID 1671453);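 also: cells exposed for 96 hours before readout; 0% = vehicle DMSO and 100% = high DMSO killing control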
# Conditions: HTB85 osteosarcoma cells, drug combinations, measured here: with BGB IC20, at 0.5 µM, stronger effect = higher value
row,Compound,inhibition
1,O=c1cc(-c2cccc3c2Sc2ccccc2S3)oc(N2CCOCC2)c1,-13.9%
2,CCc1c2c(nc3ccc(O)cc13)-c1cc3c(c(=O)n1C2)COC(=O)[C@]3(O)CC,96.1%
3,O=c1[nH]c(-c2ccc(C(F)(F)F)cc2)nc2c1CSCC2,-23%

# Same assay, conditions: HTB85 osteosarcoma cells, drug combinations, measured here: with BGB IC20, at 5 µM, stronger effect = higher value
row,Compound,inhibition
1,O=c1cc(-c2cccc3c2Sc2ccccc2S3)oc(N2CCOCC2)c1,-31%
2,CCc1c2c(nc3ccc(O)cc13)-c1cc3c(c(=O)n1C2)COC(=O)[C@]3(O)CC,98.1%
3,O=c1[nH]c(-c2ccc(C(F)(F)F)cc2)nc2c1CSCC2,-21.9%

# Same assay, conditions: HTB85 osteosarcoma cells, drug combinations, measured here: with cisplatin IC20, at 0.5 µM, stronger effect = higher value
row,Compound,inhibition
1,O=c1cc(-c2cccc3c2Sc2ccccc2S3)oc(N2CCOCC2)c1,-8.83%
2,CCc1c2c(nc3ccc(O)cc13)-c1cc3c(c(=O)n1C2)COC(=O)[C@]3(O)CC,99.1%
3,O=c1[nH]c(-c2ccc(C(F)(F)F)cc2)nc2c1CSCC2,-30.4%

# Same assay, conditions: HTB85 osteosarcoma cells, drug combinations, measured here: with cisplatin IC20, at 5 µM, stronger effect = higher value
row,Compound,inhibition
1,O=c1cc(-c2cccc3c2Sc2ccccc2S3)oc(N2CCOCC2)c1,-19.5%
2,CCc1c2c(nc3ccc(O)cc13)-c1cc3c(c(=O)n1C2)COC(=O)[C@]3(O)CC,99.5%
3,O=c1[nH]c(-c2ccc(C(F)(F)F)cc2)nc2c1CSCC2,-19.6%

# Same assay, conditions: HTB85 osteosarcoma cells, drug combinations, single agent, at 5 µM, stronger effect = higher value
row,Compound,inhibition
1,O=c1cc(-c2cccc3c2Sc2ccccc2S3)oc(N2CCOCC2)c1,-17.7%
2,CCc1c2c(nc3ccc(O)cc13)-c1cc3c(c(=O)n1C2)COC(=O)[C@]3(O)CC,99.6%
3,O=c1[nH]c(-c2ccc(C(F)(F)F)cc2)nc2c1CSCC2,3.2%

# Experiment: CRL2098 osteosarcoma cell growth inhibition, synergistic combos for chromothripsis tumors, BGB or cisplatin IC20 combos (AID 1671454);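 also: cells exposed for 96 h before readout; 0% = vehicle DMSO and 100% = killing by high DMSO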
# Conditions: CRL2098 osteosarcoma cells, drug combinations, at 0.5 µM, stronger effect = higher value
row,Compound,inhibition
1,O=c1cc(-c2cccc3c2Sc2ccccc2S3)oc(N2CCOCC2)c1,-29.5% (inactive)
2,CCc1c2c(nc3ccc(O)cc13)-c1cc3c(c(=O)n1C2)COC(=O)[C@]3(O)CC,57.3% (inactive)
3,O=c1[nH]c(-c2ccc(C(F)(F)F)cc2)nc2c1CSCC2,-39.2% (inactive)

# Same assay, conditions: CRL2098 osteosarcoma cells, drug combinations, measured here: combination with BGB at IC20, at 0.5 µM, stronger effect = higher value
row,Compound,inhibition
1,O=c1cc(-c2cccc3c2Sc2ccccc2S3)oc(N2CCOCC2)c1,-49.7%
2,CCc1c2c(nc3ccc(O)cc13)-c1cc3c(c(=O)n1C2)COC(=O)[C@]3(O)CC,88.7%
3,O=c1[nH]c(-c2ccc(C(F)(F)F)cc2)nc2c1CSCC2,-20.7%

# Same assay, conditions: CRL2098 osteosarcoma cells, drug combinations, measured here: combination with cisplatin at IC20, at 0.5 µM, stronger effect = higher value
row,Compound,inhibition
1,O=c1cc(-c2cccc3c2Sc2ccccc2S3)oc(N2CCOCC2)c1,-36.1%
2,CCc1c2c(nc3ccc(O)cc13)-c1cc3c(c(=O)n1C2)COC(=O)[C@]3(O)CC,37.4%
3,O=c1[nH]c(-c2ccc(C(F)(F)F)cc2)nc2c1CSCC2,-76.4%

# Experiment: HD-MB03 medulloblastoma cell growth inhibition, synergistic combos for chromothripsis tumors, BGB or cisplatin IC20 combos (AID 1671455; in the data active = inhibition above about 83%;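 also: 0% = vehicle DMSO and 100% = high DMSO as cytotoxic control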)
# Conditions: HD-MB03 medulloblastoma cells, at 0.5 µM, stronger effect = higher value
row,Compound,inhibition
1,O=c1cc(-c2cccc3c2Sc2ccccc2S3)oc(N2CCOCC2)c1,-12.6% (inactive)
2,CCc1c2c(nc3ccc(O)cc13)-c1cc3c(c(=O)n1C2)COC(=O)[C@]3(O)CC,99.5% (active)
3,O=c1[nH]c(-c2ccc(C(F)(F)F)cc2)nc2c1CSCC2,-8.71% (inactive)

# Same assay, conditions: HD-MB03 medulloblastoma cells, measured here: combo with BGB at IC20, at 0.5 µM, stronger effect = higher value
row,Compound,inhibition
1,O=c1cc(-c2cccc3c2Sc2ccccc2S3)oc(N2CCOCC2)c1,-13%
2,CCc1c2c(nc3ccc(O)cc13)-c1cc3c(c(=O)n1C2)COC(=O)[C@]3(O)CC,99.5%
3,O=c1[nH]c(-c2ccc(C(F)(F)F)cc2)nc2c1CSCC2,-15.3%

# Same assay, conditions: HD-MB03 medulloblastoma cells, measured here: combo with cisplatin at IC20, at 0.5 µM, stronger effect = higher value
row,Compound,inhibition
1,O=c1cc(-c2cccc3c2Sc2ccccc2S3)oc(N2CCOCC2)c1,-6.59%
2,CCc1c2c(nc3ccc(O)cc13)-c1cc3c(c(=O)n1C2)COC(=O)[C@]3(O)CC,99.6%
3,O=c1[nH]c(-c2ccc(C(F)(F)F)cc2)nc2c1CSCC2,-8.24%

# Experiment: UWB1.289 ovarian carcinoma cell growth inhibition, synergistic combos for chromothripsis tumors, BGB or cisplatin combos (AID 1671456);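 also: cells exposed to compound for four days; 0% = vehicle DMSO and 100% = killing by high DMSO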
# Conditions: UWB1.289 ovarian carcinoma cells, at 0.5 µM, stronger effect = higher value
row,Compound,inhibition
1,O=c1cc(-c2cccc3c2Sc2ccccc2S3)oc(N2CCOCC2)c1,-9.95% (inactive)
2,CCc1c2c(nc3ccc(O)cc13)-c1cc3c(c(=O)n1C2)COC(=O)[C@]3(O)CC,74.5% (inactive)
3,O=c1[nH]c(-c2ccc(C(F)(F)F)cc2)nc2c1CSCC2,-2.17% (inactive)

# Same assay, conditions: UWB1.289 ovarian carcinoma cells, measured here: inhibition with BGB combination, at 0.05 µM, stronger effect = higher value
row,Compound,inhibition
1,O=c1cc(-c2cccc3c2Sc2ccccc2S3)oc(N2CCOCC2)c1,-28.4%
2,CCc1c2c(nc3ccc(O)cc13)-c1cc3c(c(=O)n1C2)COC(=O)[C@]3(O)CC,31%
3,O=c1[nH]c(-c2ccc(C(F)(F)F)cc2)nc2c1CSCC2,-13.9%

# Same assay, conditions: UWB1.289 ovarian carcinoma cells, measured here: inhibition with cisplatin combination, at 0.05 µM, stronger effect = higher value
row,Compound,inhibition
1,O=c1cc(-c2cccc3c2Sc2ccccc2S3)oc(N2CCOCC2)c1,-10.7%
2,CCc1c2c(nc3ccc(O)cc13)-c1cc3c(c(=O)n1C2)COC(=O)[C@]3(O)CC,49.3%
3,O=c1[nH]c(-c2ccc(C(F)(F)F)cc2)nc2c1CSCC2,-26.3%

# Experiment: LFS_MB_2R medulloblastoma cell growth inhibition, synergistic combos for chromothripsis tumors, cisplatin combos (AID 1671457);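 also: cells exposed to compound for four days before readout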
# Conditions: LFS_MB_2R medulloblastoma cells, at 0.5 µM, stronger effect = higher value
row,Compound,inhibition
1,O=c1cc(-c2cccc3c2Sc2ccccc2S3)oc(N2CCOCC2)c1,-22.3% (inactive)
2,CCc1c2c(nc3ccc(O)cc13)-c1cc3c(c(=O)n1C2)COC(=O)[C@]3(O)CC,13.2% (inactive)
3,O=c1[nH]c(-c2ccc(C(F)(F)F)cc2)nc2c1CSCC2,-7.37% (inactive)

# Same assay, conditions: LFS_MB_2R medulloblastoma cells, measured here: combination with cisplatin, at 0.5 µM, stronger effect = higher value
row,Compound,inhibition
1,O=c1cc(-c2cccc3c2Sc2ccccc2S3)oc(N2CCOCC2)c1,-27.3%
2,CCc1c2c(nc3ccc(O)cc13)-c1cc3c(c(=O)n1C2)COC(=O)[C@]3(O)CC,48.9%
3,O=c1[nH]c(-c2ccc(C(F)(F)F)cc2)nc2c1CSCC2,-7.07%

# Same assay, conditions: LFS_MB_2R medulloblastoma cells, measured here: combination with cisplatin, at 5 µM, stronger effect = higher value
row,Compound,inhibition
1,O=c1cc(-c2cccc3c2Sc2ccccc2S3)oc(N2CCOCC2)c1,-42.7%
2,CCc1c2c(nc3ccc(O)cc13)-c1cc3c(c(=O)n1C2)COC(=O)[C@]3(O)CC,61.9%
3,O=c1[nH]c(-c2ccc(C(F)(F)F)cc2)nc2c1CSCC2,-6.53%
